Assay results reported in ChEMBL document CHEMBL3988442, “University of Dundee, Small-Polar-MMV Screening Library” (2021).
The whole screen tested about 48,000 compounds, of which about 13,000 (27%) showed an effect of 50% or more. Some of the results follow.

Tested on: Wolbachia pipientis
Assay: Anti-Wolbachia Cell-Based Screen
Assay type: functional
Set-up: scale not given: in the data most compounds retested in dose-response had high values
Settings: 5 µM

| Compound | Percent Effect [%] |
| --- | --- |
| Cc1ccccc1C(=O)N1C[C@@H]2[C@@H](CN(C)CCc3ccccn3)[C@@H]2C1 | -8.245 |
| Cc1ccc2c(c1)N(C(=O)C1CCCOC1)CCC2 (stereo not given) | 0.6184 |
| COCCN1CC(c2nc(CC3CCN(C)CC3)no2)CCC1=O (stereo not given) | -7.698 |
| Cc1ncnc2c1CCN(C(=O)c1ccncc1)CC2.O=C(O)C(F)(F)F | -2.654 |
| Cc1cnn(CC2CCCCN2C(=O)c2cc(C(N)=O)cs2)c1 (stereo not given) | 3.915 |
| CC(C)(C)n1ncc2c1NC(=O)CC2c1ccc(OCC(N)=O)cc1 (stereo not given) | -0.952 |
| CS(=O)(=O)NCCCN1CCCC1Cc1ccccc1 (stereo not given) | -4.416 |
| CN(CC1CCCCO1)S(=O)(=O)c1cccc(C(=O)N2CCOCC2)c1 (stereo not given) | 99.86 |
| CS(=O)(=O)NCc1cncc2c1CCN(C(=O)c1ccccn1)C2 | 100.5 |
| CCN1CCc2c(sc3c2C(=O)NC(/C=C/c2ccco2)N3)C1 (stereo not given) | 144 |
| CN(CCOc1cccc(CNS(C)(=O)=O)c1)C1CCOCC1 | -5.968 |
| Cc1cnn(CC2CCCN2C(=O)c2nccc3ccccc23)c1 (stereo not given) | -8.549 |
| CN(C1CCN(c2ccccn2)CC1)S(=O)(=O)c1ccccc1F | -17.13 |
| CN(C)Cc1ccc(C2CCCCN2C(=O)c2cc(=O)[nH]c(=O)[nH]2)cc1 (stereo not given) | -0.1381 |
| CC(C)C1CN(c2ncccn2)CCC(=O)N1CC1CC1 (stereo not given) | -33.18 |
| CCCn1nc2c(cc1=O)CN(CC1CCCCO1)CC2 (stereo not given) | -1.903 |
| Cc1cccc(-c2nc(CN(Cc3cccs3)CC3CCCO3)no2)c1 (stereo not given) | 0.4556 |
| Cc1nc(-c2cc(Cl)c3c(c2)CC(CN)O3)c[nH]1 (stereo not given) | 12.8 |
| CN(C)C(=O)COCc1nn(C)c2c1CCN(Cc1ccco1)C2.O=C(O)C(F)(F)F | -2.792 |
| O=C(Nc1cnccn1)[C@H]1C[C@H]2OCC[C@H]2N(c2ncc(F)cn2)C1 | 2.565 |
| O=C(c1ccc(=O)[nH]n1)N1CCNCC1c1ccccc1 (stereo not given) | 145.5 |
| CN1CC2(CCN(CCCOCc3ccccc3)CC2)OC1=O | 106.4 |
| Cc1csc([C@@H]2C[C@@H]3CCN(C(=O)c4cc(C)on4)C[C@H]3O2)n1 | 1.11 |
| FC1(F)CCN(Cc2cccnc2)CC12CCN(c1cnccn1)C2.O=C(O)C(F)(F)F.O=C(O)C(F)(F)F.O=C(O)C(F)(F)F (stereo not given) | 109.7 |
| CCOc1cc(Cl)ccc1CNC(=O)N1CCCC(CO)C1 (stereo not given) | -9.935 |
| O=C(NCC(F)(F)F)c1nnn(-c2ccccc2)c1C(F)(F)F | -4.958 |
| CC(C)c1nnc2sc(CC3CCS(=O)(=O)C3)nn12 (stereo not given) | 8.57 |
| O=C(Cc1cccs1)NCCNc1nccc(C(F)(F)F)n1 | -1.179 |
| CCc1ccc(NC(=O)N2C[C@H]3C[C@H](C(=O)NC(C)C)[C@@H](C2)O3)cc1 | 101 |
| COCC1c2nnn(CC3CC3)c2CCN1C(=O)c1cccn1C (stereo not given) | -3.461 |
